Compound activity deposited in PubChem BioAssay by several laboratories.
CYP2C9 inh: human CYP2C9 inhibition | P11712 | CYP2C9 Supersomes, luciferin-H conversion, luminescence | inhibition, % at 5 µM | hit rate 20% among 96,000 | AID 777;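 active = blocking of liver enzyme CYP2C9 beyond about 50% at 5 µM, limit read from the data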
CYP2C19 activ: cytochrome P450 2C19 (human) activation. P33261. recombinant CYP2C19, luciferin-H EGE luminescence; active compounds read high; 0 = fully inhibited enzyme, 1 = untreated enzyme. activation factor at 5 µM. 96,000 tested, under 10 active. AID 1025;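 active = activation factor of at least 2 at 5 µM in the primary screen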;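 note: 0 = wells with 2.5 mM tranylcypromine and 1 = vehicle-only wells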
Target sequence (P33261 whole entry, looked up): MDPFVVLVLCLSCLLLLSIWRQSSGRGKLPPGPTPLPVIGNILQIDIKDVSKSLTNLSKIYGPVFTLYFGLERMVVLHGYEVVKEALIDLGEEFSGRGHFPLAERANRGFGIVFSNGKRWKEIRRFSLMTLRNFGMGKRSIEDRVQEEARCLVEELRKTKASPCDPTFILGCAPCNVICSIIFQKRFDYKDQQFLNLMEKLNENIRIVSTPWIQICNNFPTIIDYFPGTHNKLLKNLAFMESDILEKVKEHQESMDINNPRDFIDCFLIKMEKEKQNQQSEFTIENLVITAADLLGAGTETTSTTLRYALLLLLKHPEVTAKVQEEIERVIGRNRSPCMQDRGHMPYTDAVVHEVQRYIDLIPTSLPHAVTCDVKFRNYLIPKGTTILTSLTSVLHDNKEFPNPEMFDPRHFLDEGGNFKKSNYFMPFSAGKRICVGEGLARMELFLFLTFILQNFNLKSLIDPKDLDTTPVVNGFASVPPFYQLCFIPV
CYP2C19 inhib: inhibitors of human CYP2C19. CYP2C19 Supersomes, luciferin-H EGE luminescence, 30 min. P33261. hit rate 21% among 96,000. inhibition, % at 5 µM;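 active = CYP2C19 inhibition above a set limit at 5 µM in the primary screen, cut at about 50% in these data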;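 note: plate controls were negative control wells for no effect and 2.5 mM tranylcypromine positive control for full effect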
Measles CPE: protection of cells from measles virus | Measles virus-infected cells, CPE protection, absorbance | protection (pct of control), % at 4 µM | hit rate 1.5% among 140,000; in the data active = protection mostly above about 24%, no sharp cut-off; inactive = mostly below about 26%
CYP2C9 activ: activators of human CYP2C9; recombinant CYP2C9, luciferin-H conversion, luminescence; active compounds read high; factor 1 = untreated enzyme, 0 = blocked; activation factor at 5 µM; AID 1024; hit rate 1.4% among 96,000;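 active = activation factor of 2 or more for CYP2C9 at a 5 µM dose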;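 note: 0 = sulfaphenazole-blocked wells and 1 = vehicle-only wells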
An asterisk follows results filed as active; · = not tested or not shown. Most compounds without a hit are left out; they make up all but 22% or so of the library.

SMILES	CYP2C9 inh	CYP2C19 activ	CYP2C19 inhib	Measles CPE	CYP2C9 activ
CCOc1ccc2c(c1)-c1c(ssc1=S)C(C)(C)N2C(=O)CSC1=NCCS1	·	·	·	4.2	·
Cc1c(C)n(CC(O)CN2C(=O)c3ccccc3S2(=O)=O)c2ccccc12 (stereo unspecified)	97.1*	0	98.1*	14.3	0
CCCCOC(=O)Nc1nnc(COc2ccccc2)s1	38.4	0.6	38.6	4.9	0.6
COc1cccc(OCC(O)CN2CC(C)CC(C)C2)c1 (stereo unspecified)	-7.1	0.8	15.4	16.7	1.1
CCCN(CC(=O)Nc1c(C)cccc1CC)C(=O)SCC	21.5	0.4	59.9*	10.7	0.8
COc1cc(N/C=C(\C(C)=O)c2ccccc2)cc(OC)c1	85.5*	0.3	72.5*	16.6	0.1
CCCn1c(=O)c(C(=O)Nc2ccccc2C(=O)OCC)c(O)c2ccccc21	2.5	1.1	-7.7	9.2	1
CCOC(=O)c1c(NC(=O)CC2SC(N)=NC2=O)sc2c1CCC(C)C2 (stereo unspecified)	·	·	·	13.3	·
Nc1nc(SCc2ccc(Cl)cc2Cl)n[nH]1	20.0	0.3	73.1*	4.5	0.8
Cc1c(C(=O)NCc2ccccn2)sc2nc(-c3ccc(F)cc3)cn12	62.6*	1	-1.7	8.3	0.4
COc1ccc(NC(=O)CCN2C(=O)c3ccccc3S2(=O)=O)cc1	17.0	1	3.6	29.3	0.8
CC(=O)OCc1c(C(F)(F)F)nn(C)c1Oc1ccccc1	21.7	0.1	91.7*	5.0	0.8
CCOc1cccc(C(=O)NC(=S)Nc2cccc(NC(=O)c3ccccc3Cl)c2)c1	·	·	·	16.5	·
CC1CCCN(c2ccc(C(=O)OCC(=O)N3c4ccccc4Sc4ccccc43)cc2[N+](=O)[O-])C1 (stereo unspecified)	·	·	·	10.0	·
Cc1ccc(NC2=Nc3ccccc3CS2)cc1	13.2	0.5	51.2*	21.6	0.9
COc1cc(NC(=O)C2CCCN2S(=O)(=O)c2ccc3c(c2)CCC(=O)N3)cc(OC)c1 (stereo unspecified)	60.2*	0.9	13.9	7.6	0.4
Cc1ccc(-n2c(C)cc(/C=N/NC(=O)c3ccncc3)c2C)cc1	7.9	0.8	17.9	16.5	0.9
CN(C)S(=O)(=O)N1CCN(S(=O)(=O)c2ccccc2)CC1	58.1*	0.2	79.6*	4.7	0.4
CCS(=O)(=O)N1CCN(C(=O)CCC2CCCC2)CC1	·	·	·	5.7	·
Cn1c(CCNC(=O)c2ccccc2F)nnc1SCc1nc2ccccc2c(=O)[nH]1	63.9*	1.1	-11.8	2.0	0.4
COCCNC(=O)COc1ccc(Nc2ccccc2)cc1	6.8	1	-3.4	35.8	0.9
Cc1ccc(S(=O)(=O)Nc2cccnc2)cc1	1.6	0.8	15.1	17.7	1
O=C(Nc1cccnc1)C1CC(c2ccccc2O)=NO1 (stereo unspecified)	51.3*	0.2	80.2*	1.4	0.5
CCN1CCN(CC(=O)N2c3ccccc3CC2C)CC1 (stereo unspecified)	5.1	1	-0.4	5.4	0.9
CN1CCN(C2=C(Cl)C(=O)N(Cc3ccccc3)C2=O)CC1	14.2	0.4	64.1*	13.1	0.9
SMILES	CYP2C9 inh	CYP2C19 activ	CYP2C19 inhib	Measles CPE	CYP2C9 activ
Cc1ccc(S(C)(=O)=O)cc1S(=O)(=O)Nc1ccccc1	·	·	·	5.8	·
Cc1cccc(NC(=O)c2ccccc2[N+](=O)[O-])n1	-19.8	1.1	-12.1	9.1	1.2
CC1(C)CC(CC(=O)Nc2ccc([N+](=O)[O-])cc2)C(=O)O1 (stereo unspecified)	-16.6	0.8	15.6	35.0*	1.2
CCCCn1c(/C=N/Nc2nc3ccccc3[nH]2)nc2ccccc21	·	·	·	5.3	·
CC(=O)Nc1nnc(C)s1	·	·	·	3.7	·
Cc1c(NC(=O)Cn2[nH]c(=O)c3ccccc3c2=O)c(=O)n(-c2ccccc2)n1C	-11.6	1	-3.3	10.0	1.1
COc1ccc(-c2oc3ccccc3c(=O)c2OC(=O)c2ccc(C)cc2)cc1	88.6*	0.2	84.0*	5.1	0.1
O=C(O)c1ccc(N2CCCCCC2)c(N2C(=O)c3ccccc3C2=O)c1	-9.1	1.2	-23.8	12.9	1.1
COc1ccc(/C(N)=N/OC(=O)c2cc(-c3ccccc3)nc3ccccc23)cc1	46.9	0.9	8.0	4.3	0.5
O=c1cc(-c2ccccc2)nc2nc(CCc3ccccc3)[nH]n12	72.3*	1.1	-11.6	3.1	0.3
O=C(Cn1c(-c2ccccc2)noc1=O)Nc1ccc(N2CCCCCC2)cc1	1.9	1.1	-10.1	8.9	1
Cc1cccc(OCCCc2c(C)n[nH]c2C)c1	56.6*	0.1	92.5*	3.4	0.4
CC(=O)CC(C)=NCCN=C(C)CC(C)=O	-7.9	1.1	-11.2	17.4	1.1
COC(=O)Cc1ccc2c3ccccc3n(C)c2c1	4.1	0.3	71.4*	24.1	1
COc1cccc2cc(C(=O)N3CCN(C(=O)c4ccco4)CC3)c(=O)oc12	-69.0	0.9	11.4	8.8	1.7
Cc1cccc(OCC(=O)N2CCN(C(=O)CCC3CCCC3)CC2)c1	50.7*	0.4	61.5*	6.1	0.5
COCCOC(=O)c1c(C)oc2ccc(OC(=O)c3ccc4c(c3)OCO4)cc12	86.8*	1.1	-9.9	9.9	0.1
COc1ccc(CNc2oc(COc3ccccc3Cl)nc2C#N)cc1	47.3	0.7	31.4	5.0	0.5
O=c1[nH]c2cc3c(cc2cc1CN(CCO)S(=O)(=O)c1ccccc1Cl)OCCO3	77.0*	0.7	29.9	11.9	0.2
CC(=O)Nc1ccc2c(c1)c1ccccc1n2C(C)=O	·	·	·	1.9	·
CCc1ccc(NC(=O)c2ccccc2NC(=O)C2CCCO2)cc1 (stereo unspecified)	59.2*	0.8	21.3	3.4	0.4
CCC(C)NC(=O)C(Cc1ccccc1)NS(=O)(=O)c1cccc2nsnc12 (stereo unspecified)	14.8	0.9	8.7	4.7	0.9
CCN1C(c2ccc(F)cc2)=CS/C1=C(\C#N)c1nnc2n1-c1ccccc1SC2	-127.3	0.7	29.4	17.1	2.3*
CC(C)[C@H](NS(=O)(=O)c1ccc2c(c1)OCCO2)C(=O)OCC(=O)Nc1cc(Cl)ccc1Cl	·	·	·	11.5	·
O=C(O)CCCCNS(=O)(=O)c1ccc(Cl)c(C(F)(F)F)c1	1.2	0.9	13.9	7.5	1
SMILES	CYP2C9 inh	CYP2C19 activ	CYP2C19 inhib	Measles CPE	CYP2C9 activ
CC(Oc1ccc(Cl)cc1Cl)C(=O)Nc1ccc2oc(-c3ccncc3)nc2c1 (stereo unspecified)	61.1*	0.4	55.1*	5.3	0.4
Cc1snc(S(=O)(=O)/C(C#N)=N/Nc2ccc(C(F)(F)F)cc2)c1C#N	94.5*	0.8	17.1	2.2	0.1
CCC(NC(=O)NCCCn1ccnc1)(C(F)(F)F)C(F)(F)F	84.8*	0	97.2*	1.4	0.2
CCOC(=O)N1CCN(C(=O)CSc2nnc(-c3cc(OC)cc(OC)c3)o2)CC1	28.8	0.7	29.6	2.6	0.7
CCOc1cccc(-c2nnc3sc(COc4ccc(C)cc4)nn23)c1	64.2*	0.5	54.1*	2.7	0.4
CCc1ccc(NC(=O)c2ccc(C3SCC(=O)N3CCc3ccccc3)cc2)cc1 (stereo unspecified)	66.0*	0.5	47.4	46.9	0.3
COc1ccc(-c2cc(C(=O)OCC(=O)N3CCCC3)c3ccccc3n2)cc1	77.8*	0.5	50.1*	49.2	0.2
